Compounds without any hit were thinned out: in the full panel of roughly 79,000, 15% have a hit. No stated cut-off is given here; in the data, active means growth inhibition above about 70%; inactive means the rest.
Columns and labels:
[1] = NCI Yeast Anticancer Drug Screen. Data for the rad50 strain (AID 155);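 further: 0% = growth of vehicle-only cultures of the same strain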; details: S. cerevisiae rad50 strain growth inhibition; at 50.0 µM; stronger effect = higher value
In short: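 Yeast carrying a defined DNA repair defect were exposed to test compounds, and growth was compared with vehicle-treated controls to give percent inhibition.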

[2] = NCI Yeast Anticancer Drug Screen. Data for the mec2-1 strain (AID 157); details: S. cerevisiae mec2-1 strain, at 50.0 µM, stronger effect = higher value
In short: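 Readout is yeast growth inhibition, normalised to vehicle-treated controls, in the mec2-1 strain exposed to compound.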

[3] = NCI Yeast Anticancer Drug Screen. Data for the sgs1 mgt1 strain (AID 161);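 further: 0% = growth of cultures given vehicle only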; details: S. cerevisiae sgs1 mgt1 strain, at 50.0 µM, stronger effect = higher value
In short: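 Yeast cells carrying a defined DNA-repair defect were exposed to test compounds. Growth inhibition was measured relative to vehicle-treated controls.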

[4] = NCI Yeast Anticancer Drug Screen. Data for the cln2 rad14 strain (AID 165);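 further: 0% = growth equal to vehicle treated cultures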; details: S. cerevisiae cln2 rad14 strain, at 50.0 µM, stronger effect = higher value
In short: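 Relative to vehicle controls, growth inhibition of compound-treated cln2 rad14 yeast was recorded.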

[5] = NCI Yeast Anticancer Drug Screen. Data for the bub3 strain (AID 167); details: S. cerevisiae bub3 mutant strain, at 50.0 µM, stronger effect = higher value
In short: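 Compounds were applied to a genetically altered yeast strain carrying a cell-cycle control defect. Growth inhibition was scored against vehicle-treated controls.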

[6] = NCI Yeast Anticancer Drug Screen. Data for the mlh1 rad18 strain (AID 175); details: S. cerevisiae mlh1 rad18 strain growth inhibition; at 50.0 µM; stronger effect = higher value
In short: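 Test agents were incubated with a yeast strain of defined genotype (DNA damage repair defect). Inhibition of growth was derived by comparison with vehicle-exposed cultures.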

Measured: growth inhibition

Clc1nc(N2CCOCC2)c2[nH]cnc2n1
inactive: [1] -5.9% | [2] 5.7% | [3] 3.9% | [4] -6.1% | [5] 8.8% | [6] 6.25%

CC(=O)OC(C)C(=O)OCCOc1ccccc1 (stereo not given)
inactive: [1] 8.7% | [2] -12% | [3] 14.3% | [4] -36.6% | [5] -7.3% | [6] -4%

NC(C(=O)O)C(F)(F)C(=O)O (stereo not given)
inactive: [1] 2.45% | [2] -18.7% | [3] -2.7% | [4] -33.1% | [5] -7.3% | [6] -1.15%

Cc1ccc(Cl)cc1NC(=O)Nc1cc(Cl)c(Cl)cc1C
inactive: [1] 3.55% | [2] 45% | [3] 43.5% | [4] -2.5% | [5] 45.9% | [6] 33.3%

O=c1c([OH2+])c(-c2ccc(O)cc2[O-])oc2cc(O)cc([O-])c12.O=c1c([OH2+])c(-c2ccc(O)cc2[O-])oc2cc(O)cc([O-])c12.[Ti+4]
inactive: [1] -43.4% | [2] 27.2% | [3] 7.95% | [4] 8.2% | [5] 2.55% | [6] 10.2%

COc1ccc(-c2nn(CCO)c(=O)c(C#N)c2-c2ccc(OC)cc2)cc1
inactive: [1] 28.9% | [2] 1.3% | [3] 6.65% | [4] 7.3% | [5] 13.7% | [6] 5.9%

COC(=O)Nc1ccc(C)cc1[N+](=O)[O-]
inactive: [1] 5.5% | [2] -8.75% | [3] -13.4% | [4] -50.4% | [5] 6.4% | [6] -0.6%

CC1=C(C(=O)Nc2ccc(Cl)c(C(=O)OC(C)C)c2)SCCO1
inactive: [1] 44.9% | [2] 7.35% | [3] 5.15% | [4] 4.05% | [5] 25.4% | [6] 0.45%

Nc1[nH]c(=O)nc2snnc12
inactive: [1] 2.35% | [2] -2.3% | [3] 14.9% | [4] 16.3% | [5] 6.1% | [6] -57.9%

O=CNc1cccc2c(=O)[nH][nH]c(=O)c12
inactive: [1] -21.9% | [2] -46.8% | [3] -56.6% | [4] 18.1% | [5] -26.1% | [6] -39.1%

CO/N=C1\C(C)(C)C(C)(C)C(C)(C)C1(C)SS(=O)(=O)O (stereo not given)
inactive: [1] 23.6% | [2] 19.1% | [3] 12.6% | [4] 17.6% | [5] 20.8% | [6] 29.9%

O=Cc1sccc1NC(=O)c1ccccc1
inactive: [1] 2.65% | [2] -14.6% | [3] -18% | [4] -18.1% | [5] -7.5% | [6] 9.15%

O=C(/C=C/c1ccc(OCCCCCCCCCCOc2ccc(/C=C/C(=O)c3ccc(Cl)cc3)cc2)cc1)c1ccc(Cl)cc1
inactive: [1] 5.3% | [2] -1.45% | [3] -15.3% | [4] 16.1% | [5] 22.5% | [6] 15.6%

Cc1cc(NC(=O)C(=O)CC(=O)c2ccc(Cl)s2)no1
inactive: [1] -51.3% | [2] 4.95% | [3] -8.55% | [4] -56.4% | [5] -6.7% | [6] -2.6%

NS(=O)(=O)c1ccc(NC(=O)c2cccn3c(=O)c4ccccc4nc23)cc1
inactive: [1] 6.6% | [2] 9.45% | [3] -7.6% | [4] 27.2% | [5] -0.25% | [6] 14.9%

COc1ccc(C2C(=O)C(Cl)N2Nc2nc(C)cc(=O)[nH]2)cc1OC (stereo not given)
inactive: [1] 1.45% | [2] -18.9% | [3] 4.2% | [4] -2.3% | [5] -27.9% | [6] -15.8%

CS(=O)(=O)OCCOc1ccccc1
inactive: [1] 1.15% | [2] -0.45% | [3] 0.95% | [4] -32% | [5] 9.15% | [6] 8.05%

CC(C)N(C(=O)C12C3C4C5C3C1(C(=O)N(C(C)C)C(C)C)C5C42)C(C)C (stereo not given)
inactive: [1] 16.5% | [2] 17.4% | [3] 12.2% | [4] 1% | [5] 19.9% | [6] 14.4%

NC1=NNC(=O)/C1=C/c1ccccc1
inactive: [1] 16.6% | [2] 5.85% | [3] 0.55% | [4] -17.1% | [5] -10.2% | [6] 22.2%

CCCCCCCCOCC1S(=O)(=O)OCCOS1(=O)=O
inactive: [1] -48.2% | [2] -17.6% | [3] -50.7% | [4] -53.8% | [5] -24.4% | [6] -2.3%

Source: PubChem BioAssay (NCI)
